# Results from PubChem BioAssay (NCI).
# About 83,000 compounds went through this panel and 20% of them were active in at least one assay; those are over-represented in the sample as a whole.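 Negative percent growth values reflect cell death: -40 means 40% of the cells present at the start died, and -100 means all died.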 Values without a mark were called inactive. Calls of active or inactive are those of the source. The calls were made as follows: active = growth percent below 10; inactive = the rest.
# Experiments:
# Experiment in all cases: NCI-60 one-dose screen, 48 h (100 = growth as untreated, 0 = no growth, -100 = all killed)
# Conditions in all cases: 10 µM unless noted
# SK-MEL-2 melanoma = system: SK-MEL-2 melanoma
# EKVX NSCLC = system: EKVX NSCLC
# SN12C renal = system: SN12C renal
# UO-31 renal = system: UO-31 renal
# TK-10 renal = system: TK-10 renal
# ACHN renal = system: ACHN renal
# A498 renal = system: A498 renal
# CCRF-CEM leukemia = system: CCRF-CEM leukemia
# OVCAR-8 ovarian = system: OVCAR-8 ovarian
# OVCAR-5 ovarian = system: OVCAR-5 ovarian
# OVCAR-4 ovarian = system: OVCAR-4 ovarian
# SK-OV-3 ovarian = system: SK-OV-3 ovarian
# OVCAR-3 ovarian = system: OVCAR-3 ovarian
# HS 578T breast = system: HS 578T breast
# NCI/ADR-RES ovarian = system: NCI/ADR-RES ovarian
# CAKI-1 renal = system: CAKI-1 renal
# MOLT-4 leukemia = system: MOLT-4 leukemia
# SR leukemia = system: SR leukemia
# RPMI-8226 leukemia = system: RPMI-8226 leukemia
# IGROV1 ovarian = system: IGROV1 ovarian
Structure (SMILES),growth (SK-MEL-2 melanoma),growth (EKVX NSCLC),growth (SN12C renal),growth (UO-31 renal),growth (TK-10 renal),growth (ACHN renal) [%],growth (A498 renal),growth (CCRF-CEM leukemia),growth (OVCAR-8 ovarian),growth (OVCAR-5 ovarian),growth (OVCAR-4 ovarian) [%],growth (SK-OV-3 ovarian),growth (OVCAR-3 ovarian),growth (HS 578T breast),growth (NCI/ADR-RES ovarian),growth (CAKI-1 renal) [%],growth (MOLT-4 leukemia),growth (SR leukemia),growth (RPMI-8226 leukemia),growth (IGROV1 ovarian) [%]
N#C/C(=C\c1ccc(C#N)cc1)C(=O)c1ccccc1,101%,109%,95.7%,89.1%,132%,101,118%,92.9%,101%,104%,98.7,109%,105%,116%,98.7%,,,,,
CC(C)C(C)(C)C(=O)C(C)(C)C(C)(C)C,99.9%,,98.2%,95.5%,96.2%,99.3,83.9%,107%,99.1%,97.5%,117,82.8%,80.3%,93.9%,104%,104,110%,100%,96.1%,105
O=C(O)c1ccc([N+](=O)[O-])cc1S(=O)(=O)O,95.9%,,103%,102%,99.3%,106,108%,81.2%,99.5%,106%,116,103%,99.4%,100%,104%,110,105%,110%,99.5%,108
NC(CCl)=NCC12CC3CC(CC(C3)C1)C2,-44.6% (active),-7.97% (active),9.41% (active),-98.5% (active),-2.27% (active),11.8,33%,-15.8% (active),-26.8% (active),7.23% (active),11.3,24.2%,-21.9% (active),47.9%,3.54% (active),,27.4%,,-50.4% (active),
CC(=O)Nc1ccc(C(=O)c2ccc(S(=O)(=O)Nc3ccccc3)cc2)cc1,80.6%,105%,98.6%,85.7%,,104,,82.8%,84%,,95.5,104%,105%,127%,30.6%,106,102%,105%,68.1%,
COC(=O)c1ccc([N+](=O)[O-])c(C)c1,116%,109%,109%,79.9%,128%,97.1,79.5%,4.56% (active),108%,90.7%,101,106%,105%,,108%,,112%,,81.1%,93.1
CC(=O)Nc1ncc(S(=O)(=O)c2ccc([N+](=O)[O-])cc2)s1,119%,114%,104%,79.4%,105%,115,,101%,103%,109%,102,94%,120%,,118%,,102%,96.4%,100%,112
Nc1nnc2cc(F)ccc2n1,112%,96.9%,89.1%,85%,126%,99.4,105%,107%,110%,97.9%,115,91.6%,96.2%,97.2%,103%,,,,102%,102
c1ccc2[nH]c(Cc3nc4ccccc4[nH]3)nc2c1,121%,104%,107%,95.3%,122%,96.2,98.5%,27.9%,112%,92%,96.5,126%,122%,,110%,,110%,100%,71.9%,92.2
CCOC(=O)c1c[nH][nH]c1=O,94.1%,116%,104%,93.7%,111%,106,98.5%,107%,105%,94.8%,101,110%,112%,119%,98.4%,,106%,109%,93%,
COC1OC(C(O)C(O)CO)C(O)C(O)C1O (stereo unspecified),99.5%,,94.1%,97.1%,107%,101,107%,95.4%,105%,88.7%,109,95.6%,109%,109%,106%,95.6,105%,97.7%,93.3%,103
OCC1CCC(O)C(CO)N1 (stereo unspecified),129%,92.3%,103%,90.8%,121%,100,91.5%,,112%,88.4%,94.6,118%,107%,,118%,,106%,101%,83.7%,110
COC1OC(COC(C)=O)C(OC(C)=O)C(OC(C)=O)C1OC(C)=O (stereo unspecified),101%,93%,101%,99.3%,104%,,88.8%,95.9%,97.9%,93%,86.5,101%,96%,101%,95.2%,,96.3%,95.5%,96.4%,118
N#C/C(=C\c1ccc2c(c1)OCO2)c1ccccc1,76.5%,80.9%,89.3%,76.7%,,93.6,,75.3%,90.1%,79.6%,99.8,87.3%,79.4%,,47.8%,58.9,57.8%,14.2%,74.8%,62.8
COC1CC(OC(=O)c2ccc([N+](=O)[O-])cc2)C(COC(=O)c2ccc([N+](=O)[O-])cc2)O1 (stereo unspecified),127%,,98.9%,95.6%,124%,112,83.5%,98.1%,91.2%,99.7%,97,107%,111%,109%,108%,94,103%,85.9%,101%,126
CC(=O)OCC1OC(n2cnc3c(=S)nc(N)[nH]c32)C(OC(C)=O)C1OC(C)=O (stereo unspecified),95.2%,83.9%,97.4%,72.6%,82.4%,72.1,105%,,76.6%,70%,82.5,50.1%,83.4%,77.3%,78.4%,,2.42% (active),,,96.6
O=S(=O)(c1ccc(NC(=S)NCc2cccnc2)cc1)N1CCCCC1,41.6%,,36.1%,70.7%,112%,86.9,97.3%,29%,110%,59.8%,95.6,79.3%,82.3%,70.3%,63.4%,29.1,47.3%,49.1%,36.2%,62
CCCC(=O)CC(=O)c1ccccc1,78.5%,,96.3%,90.8%,94.8%,105,70.4%,97.5%,93.6%,101%,112,-20% (active),99.4%,106%,100%,107,107%,107%,103%,108

Structure (SMILES),growth (SK-MEL-2 melanoma),growth (EKVX NSCLC),growth (SN12C renal),growth (UO-31 renal),growth (TK-10 renal),growth (ACHN renal) [%],growth (A498 renal),growth (CCRF-CEM leukemia),growth (OVCAR-8 ovarian),growth (OVCAR-5 ovarian),growth (OVCAR-4 ovarian) [%],growth (SK-OV-3 ovarian),growth (OVCAR-3 ovarian),growth (HS 578T breast),growth (NCI/ADR-RES ovarian),growth (CAKI-1 renal) [%],growth (MOLT-4 leukemia),growth (SR leukemia),growth (RPMI-8226 leukemia),growth (IGROV1 ovarian) [%]
OC(CCN1CCCCC1)(c1ccccc1)c1ccccc1,110%,98.9%,108%,75.4%,113%,,100%,103%,99%,,99.8,112%,112%,107%,100%,92.6,102%,104%,100%,106
Cc1ccnc(Nc2nc3ccccc3[nH]2)n1,105%,104%,104%,104%,113%,106,,93.3%,106%,95.3%,109,101%,132%,,112%,,92.4%,97.1%,94.1%,97.6
Nc1ccccc1SC1CC(=O)N(c2ccc(Cl)c(Cl)c2)C1=O (stereo unspecified),12.9%,86.4%,115%,72.6%,137%,108,84.8%,,79.4%,104%,92.1,90.5%,113%,117%,95.7%,,109%,91.1%,,105
Cn1c(=O)c2nc3c(=O)n(C)c(=O)n(C)c3nc2n(C)c1=O,110%,93.9%,106%,82.1%,128%,101,126%,104%,108%,91.1%,108,97%,107%,-27.8% (active),97%,,84.9%,82.5%,,106
COc1ccc(C2CCCCC2=O)cc1 (stereo unspecified),119%,102%,109%,96.7%,,98.7,99.7%,106%,103%,96.9%,103,103%,121%,,108%,105,,103%,107%,118
CC1(C)CCC(C)(C)NC(=S)N1,94.1%,,97.1%,88.2%,98%,104,112%,102%,106%,102%,107,105%,111%,109%,108%,100,97.5%,92.1%,96.4%,121
O=S(=O)(O)c1ccc(O)c(C2CCCCC2)c1,102%,,105%,91%,95%,105,66.3%,110%,102%,103%,94.4,97.1%,113%,116%,118%,94.4,99.9%,,105%,107
C=CC1=NC(C)(C)CC(C)O1 (stereo unspecified),112%,,99.2%,111%,106%,101,98.3%,95.7%,113%,104%,98.6,108%,113%,107%,112%,114,98.5%,113%,105%,
COc1cc2c(c(OC)c1OC)-c1ccc(SC)c(=O)cc1[C@@H](NC1OC(CO)C(O)C(O)C1O)CC2 (stereo partly specified),4.69% (active),,33.6%,34.4%,42.1%,27.2,-14.3% (active),4.92% (active),,28.1%,68.3,1.33% (active),-15.5% (active),28.5%,7.19% (active),18.7,1.36% (active),-22.4% (active),19.7%,14.8
CC(O)C(F)(F)C(F)(F)C(F)(F)F (stereo unspecified),111%,,110%,95.3%,102%,93.8,120%,108%,110%,98.7%,103,118%,121%,105%,110%,99.2,96.4%,,128%,
CCCCCCCCCCC(=O)CCCCCCCCCC,111%,,102%,85.8%,98.8%,96.7,107%,90%,109%,103%,103,92.1%,118%,114%,100%,95,92%,,98.8%,
CCOC(=O)CSCCC#N,105%,,97.9%,98.8%,101%,95.2,83.1%,102%,96.8%,85%,105,92.5%,111%,107%,100%,96,91.5%,,106%,
CCOC(C=O)OCC,102%,,102%,94.4%,93.1%,112,93.3%,99.1%,102%,102%,114,106%,109%,109%,107%,97.8,85.2%,89.9%,99.1%,108
Cc1ccc(NC(=S)N2CCOCC2)cc1C,100%,,99.4%,66.3%,103%,99.2,105%,109%,104%,102%,102,97.9%,104%,94.7%,110%,101,,108%,102%,103
CCC(/C=C\C(C)=O)CC,112%,,98.3%,92.3%,102%,102,90.4%,105%,103%,104%,86.5,110%,122%,102%,105%,100,112%,101%,97.6%,115
Cc1cc(=O)n(Nc2ccccc2)c(O)c1C#N,96.4%,,99.4%,62%,104%,104,115%,99.8%,106%,105%,108,99.6%,98.6%,100%,102%,92.5,103%,88.9%,99.8%,101
CC(=O)NC(O)C(Cl)Cl (stereo unspecified),100%,,110%,92.8%,97.3%,105,94.3%,99.4%,96.4%,97.2%,97.5,-22.9% (active),74.5%,107%,98.5%,92.3,104%,97.2%,95.8%,107
COC1OC(C(COC(C)=O)OC(C)=O)C(OC(C)=O)C(OC(C)=O)C1OC(C)=O (stereo unspecified),113%,,107%,83.8%,107%,95.3,125%,104%,103%,89.7%,107,110%,118%,129%,105%,96.2,93.5%,87.3%,98.7%,104
